The full ranking holds about 1,900 compounds; the median of “excess over highest single agent (ExcessHSA) synergy score, 6x6 matrix” is about -83, and the lowest 2% start at about -370. The full list was thinned out, with the lowest values kept by preference.
system: NCI-H446; assay: excess over highest single agent (ExcessHSA) synergy score, 6x6 matrix; higher = less synergy (more negative = stronger synergy); settings: 72 h; CellTiter-Glo viability

SMILES	excess over highest single agent
CC(C)=CC[C@@H](O)C1=CC(=O)c2c(O)ccc(O)c2C1=O + Cc1sc2c(c1C)C(c1ccc(Cl)cc1)=N[C@@H](CC(=O)OC(C)(C)C)c1nnc(C)n1-2 [NCGC00250412-19]	-344
Clc1ccc(-c2nc3sccn3c2C=NOCc2ccc(Cl)c(Cl)c2)cc1 + Cc1sc2c(c1C)C(c1ccc(Cl)cc1)=N[C@@H](CC(=O)OC(C)(C)C)c1nnc(C)n1-2 [NCGC00250412-19]	-98.8
C[N+](C)([O-])CCNc1ccc(NCC[N+](C)(C)[O-])c2c1C(=O)c1c(O)ccc(O)c1C2=O + Cc1sc2c(c1C)C(c1ccc(Cl)cc1)=N[C@@H](CC(=O)OC(C)(C)C)c1nnc(C)n1-2 [NCGC00250412-19]	-286
CC(=O)O[C@H]1C(=O)[C@@]2(C)[C@H]([C@H](OC(=O)c3ccccc3)[C@]3(O)C[C@H](OC(=O)[C@H](O)[C@@H](NC(=O)c4ccccc4)c4ccccc4)C(C)=C1C3(C)C)[C@]1(OC(C)=O)CO[C@@H]1C[C@@H]2O + Cc1sc2c(c1C)C(c1ccc(Cl)cc1)=N[C@@H](CC(=O)OC(C)(C)C)c1nnc(C)n1-2 [NCGC00250412-19]	-144
CC(C)C[C@H](NC(=O)[C@H](CCc1ccccc1)NC(=O)CN1CCOCC1)C(=O)N[C@@H](Cc1ccccc1)C(=O)N[C@@H](CC(C)C)C(=O)[C@@]1(C)CO1 + Cc1sc2c(c1C)C(c1ccc(Cl)cc1)=N[C@@H](CC(=O)OC(C)(C)C)c1nnc(C)n1-2 [NCGC00250412-19]	-521
COc1cccc2c1C(=O)c1c(O)c3c(c(O)c1C2=O)C[C@@](O)(C(=O)CO)C[C@@H]3O[C@H]1C[C@H](N)[C@H](O)[C@H](C)O1 + Cc1sc2c(c1C)C(c1ccc(Cl)cc1)=N[C@@H](CC(=O)OC(C)(C)C)c1nnc(C)n1-2 [NCGC00250412-19]	-176
Cc1c(CCOc2ccc(C(=O)O)cc2)c2cc(Cl)ccc2n1C(c1ccccc1)c1ccccc1 + Cc1sc2c(c1C)C(c1ccc(Cl)cc1)=N[C@@H](CC(=O)OC(C)(C)C)c1nnc(C)n1-2 [NCGC00250412-19]	-12
COc1cccc2c1C(=O)c1c(O)c3c(c(O)c1C2=O)C[C@@](O)(C(=O)CO)C[C@@H]3O[C@H]1C[C@H](N)[C@@H](O)[C@H](C)O1 + Cc1sc2c(c1C)C(c1ccc(Cl)cc1)=N[C@@H](CC(=O)OC(C)(C)C)c1nnc(C)n1-2 [NCGC00250412-19]	-433
COc1cc(Oc2ccnc3cc(OC)c(OC)cc23)ccc1NC(=O)NC(C)c1nccs1 (configuration not stated) + Cc1sc2c(c1C)C(c1ccc(Cl)cc1)=N[C@@H](CC(=O)OC(C)(C)C)c1nnc(C)n1-2 [NCGC00250412-19]	-83.5
CN[C@@H]1C[C@H]2O[C@@](C)([C@@H]1OC)n1c3ccccc3c3c4c(c5c6ccccc6n2c5c31)C(=O)N[C@H]4O + Cc1sc2c(c1C)C(c1ccc(Cl)cc1)=N[C@@H](CC(=O)OC(C)(C)C)c1nnc(C)n1-2 [NCGC00250412-19]	-378
CCN(CC)CCOc1ccc(Nc2ncc3cc(-c4c(Cl)cccc4Cl)c(=O)n(C)c3n2)cc1 + Cc1sc2c(c1C)C(c1ccc(Cl)cc1)=N[C@@H](CC(=O)OC(C)(C)C)c1nnc(C)n1-2 [NCGC00250412-19]	-126
CCOc1cc(/C=C2/C(=O)N(c3ccccc3)N=C2C)cc(Cl)c1OCC(=O)OC + Cc1sc2c(c1C)C(c1ccc(Cl)cc1)=N[C@@H](CC(=O)OC(C)(C)C)c1nnc(C)n1-2 [NCGC00250412-19]	76.6
CC(C)c1ccccc1Cc1cc(C(=O)Nc2ccc(S(=O)(=O)c3ccccc3C(C)(C)C)cc2)c(O)c(O)c1O + Cc1sc2c(c1C)C(c1ccc(Cl)cc1)=N[C@@H](CC(=O)OC(C)(C)C)c1nnc(C)n1-2 [NCGC00250412-19]	-282
CO[C@H]1C(=O)[C@]2(C)[C@@H](OC)C[C@H]3OC[C@@]3(OC(C)=O)[C@H]2[C@H](OC(=O)c2ccccc2)[C@]2(O)C[C@H](OC(=O)[C@H](O)[C@@H](NC(=O)OC(C)(C)C)c3ccccc3)C(C)=C1C2(C)C + Cc1sc2c(c1C)C(c1ccc(Cl)cc1)=N[C@@H](CC(=O)OC(C)(C)C)c1nnc(C)n1-2 [NCGC00250412-19]	-412
Cc1ccccc1C(C(=O)NC1CCCCC1)N(C(=O)CNc1ccc(C#N)cc1)c1cccc(F)c1 (configuration not stated) + Cc1sc2c(c1C)C(c1ccc(Cl)cc1)=N[C@@H](CC(=O)OC(C)(C)C)c1nnc(C)n1-2 [NCGC00250412-19]	-209
CC(C)CC(=O)Nc1n[nH]c2c1CN(C(=O)C1CCN(C)CC1)C2(C)C + Cc1sc2c(c1C)C(c1ccc(Cl)cc1)=N[C@@H](CC(=O)OC(C)(C)C)c1nnc(C)n1-2 [NCGC00250412-19]	-619
Cc1nc(N)ncc1-c1nc(N2CCOCC2)c2sc(C(C)(C)O)cc2n1 + Cc1sc2c(c1C)C(c1ccc(Cl)cc1)=N[C@@H](CC(=O)OC(C)(C)C)c1nnc(C)n1-2 [NCGC00250412-19]	-337
CS(=O)(=O)N1CCc2c(-c3cnc(N)nc3)nc(N3CCOCC3)nc21 + Cc1sc2c(c1C)C(c1ccc(Cl)cc1)=N[C@@H](CC(=O)OC(C)(C)C)c1nnc(C)n1-2 [NCGC00250412-19]	-391
COc1ccc(Nc2cc(-c3cnc(N)nc3)nc(N3CCOCC3)n2)cn1 + Cc1sc2c(c1C)C(c1ccc(Cl)cc1)=N[C@@H](CC(=O)OC(C)(C)C)c1nnc(C)n1-2 [NCGC00250412-19]	3.49

SMILES	excess over highest single agent
CO[C@@H]1[C@H](N(C)C(=O)c2ccccc2)C[C@H]2O[C@]1(C)n1c3ccccc3c3c4c(c5c6ccccc6n2c5c31)C(=O)NC4=O + Cc1sc2c(c1C)C(c1ccc(Cl)cc1)=N[C@@H](CC(=O)OC(C)(C)C)c1nnc(C)n1-2 [NCGC00250412-19]	-113
COc1cccc2c1C(=O)c1c(O)c3c(c(O)c1C2=O)C[C@@](O)(C(C)=O)C[C@@H]3O[C@H]1C[C@H](N)[C@H](O)[C@H](C)O1 + Cc1sc2c(c1C)C(c1ccc(Cl)cc1)=N[C@@H](CC(=O)OC(C)(C)C)c1nnc(C)n1-2 [NCGC00250412-19]	-304
COc1nccc(-c2c(-c3ccc(F)cc3)ncn2C2CCNCC2)n1 + Cc1sc2c(c1C)C(c1ccc(Cl)cc1)=N[C@@H](CC(=O)OC(C)(C)C)c1nnc(C)n1-2 [NCGC00250412-19]	-55.9
N=C1S/C(=C\c2ccc(-c3ccc4c(c3)C(=O)NC4=O)o2)C(=O)N1c1ccc(Br)cc1 + Cc1sc2c(c1C)C(c1ccc(Cl)cc1)=N[C@@H](CC(=O)OC(C)(C)C)c1nnc(C)n1-2 [NCGC00250412-19]	122
O=C(O)C(=O)O.[NH-]C1CCCCC1[NH-].[Pt+2] (configuration not stated) + Cc1sc2c(c1C)C(c1ccc(Cl)cc1)=N[C@@H](CC(=O)OC(C)(C)C)c1nnc(C)n1-2 [NCGC00250412-19]	-135
COc1cccc2c1[C@]13CCN(CC4CC4)[C@H](C2)[C@]1(OC)CCC(=O)C3 + Cc1sc2c(c1C)C(c1ccc(Cl)cc1)=N[C@@H](CC(=O)OC(C)(C)C)c1nnc(C)n1-2 [NCGC00250412-19]	-55
COc1ccc2[nH]c([S+]([O-])Cc3ncc(C)c(OC)c3C)nc2c1 (configuration not stated) + Cc1sc2c(c1C)C(c1ccc(Cl)cc1)=N[C@@H](CC(=O)OC(C)(C)C)c1nnc(C)n1-2 [NCGC00250412-19]	45.9
COc1c(C)cnc(Cn2cnc3c(Cl)nc(N)nc32)c1C + Cc1sc2c(c1C)C(c1ccc(Cl)cc1)=N[C@@H](CC(=O)OC(C)(C)C)c1nnc(C)n1-2 [NCGC00250412-19]	-371
CC(C)C[C@H](NC(=O)[C@@H](O)[C@H](N)Cc1ccccc1)C(=O)O + Cc1sc2c(c1C)C(c1ccc(Cl)cc1)=N[C@@H](CC(=O)OC(C)(C)C)c1nnc(C)n1-2 [NCGC00250412-19]	-74.5
CN(C)c1ccc(C(=O)NCCCCCCC(=O)NO)cc1 + Cc1sc2c(c1C)C(c1ccc(Cl)cc1)=N[C@@H](CC(=O)OC(C)(C)C)c1nnc(C)n1-2 [NCGC00250412-19]	-250
CC(C)(N)C(=O)N[C@H](COCc1ccccc1)C(=O)N1CCC2(CC1)CN(S(C)(=O)=O)c1ccccc12 + Cc1sc2c(c1C)C(c1ccc(Cl)cc1)=N[C@@H](CC(=O)OC(C)(C)C)c1nnc(C)n1-2 [NCGC00250412-19]	-36
COc1ccc2cc(-c3nc(-c4ccc([S+](C)[O-])cc4)[nH]c3-c3ccncc3)ccc2c1 (configuration not stated) + Cc1sc2c(c1C)C(c1ccc(Cl)cc1)=N[C@@H](CC(=O)OC(C)(C)C)c1nnc(C)n1-2 [NCGC00250412-19]	-100
Nc1ccc(C(=O)c2cc3c(ccc4ccccc43)[nH]2)cc1 + Cc1sc2c(c1C)C(c1ccc(Cl)cc1)=N[C@@H](CC(=O)OC(C)(C)C)c1nnc(C)n1-2 [NCGC00250412-19]	-275
CC(=O)O[C@@]12CO[C@@H]1C[C@H](O)[C@@]1(C)C(=O)[C@H](O)C3=C(C)[C@@H](OC(=O)[C@H](O)[C@@H](NC(=O)OC(C)(C)C)c4ccccc4)C[C@@](O)([C@@H](OC(=O)c4ccccc4)[C@H]21)C3(C)C + Cc1sc2c(c1C)C(c1ccc(Cl)cc1)=N[C@@H](CC(=O)OC(C)(C)C)c1nnc(C)n1-2 [NCGC00250412-19]	-135
COC[C@H](NC(=O)c1cnc(C)s1)C(=O)N[C@@H](COC)C(=O)N[C@@H](Cc1ccccc1)C(=O)[C@@]1(C)CO1 + Cc1sc2c(c1C)C(c1ccc(Cl)cc1)=N[C@@H](CC(=O)OC(C)(C)C)c1nnc(C)n1-2 [NCGC00250412-19]	-227
CN(C)CCN(C)C(=O)c1ccc(NC(=O)Nc2ccc(-c3nc(N4CCOCC4)c4ccn(CC(F)(F)F)c4n3)cc2)cc1 + Cc1sc2c(c1C)C(c1ccc(Cl)cc1)=N[C@@H](CC(=O)OC(C)(C)C)c1nnc(C)n1-2 [NCGC00250412-19]	-272
CO[C@@H]1[C@H](N(C)C(=O)c2ccccc2)C[C@H]2O[C@]1(C)n1c3ccccc3c3c4c(c5c6ccccc6n2c5c31)C(=O)NC4 + Cc1sc2c(c1C)C(c1ccc(Cl)cc1)=N[C@@H](CC(=O)OC(C)(C)C)c1nnc(C)n1-2 [NCGC00250412-19]	-207
CC(C)(O)CCc1ccc(OCc2cc(-c3cccc(OC(F)F)c3)c3ncccc3c2)cc1 + Cc1sc2c(c1C)C(c1ccc(Cl)cc1)=N[C@@H](CC(=O)OC(C)(C)C)c1nnc(C)n1-2 [NCGC00250412-19]	48.5

— the supplement of paper PMC10077471
